Source: PubChem BioAssay AID1240 (Sanford-Burnham Center for Chemical Genomics, 2008)
Screen size: about 50,000 compounds; about 800 (1.6%) showed an effect of 50% or more. Shown is part of a subset that was picked to be rich in strong results.

target: Bcl-2-like protein 10 (Homo sapiens) (UniProt Q9HD36); assay: TR3 peptide-Bcl-B binding displacers, biochemical primary FP assay, phenotype converters (AID 1240); details: GST-Bcl-B / FITC-TR3 peptide fluorescence polarization; stronger effect = higher value; compound at 3.75 mg/L;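 note: 0% = Bcl-B with tracer peptide and DMSO and 100% = tracer peptide lacking Bcl-B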
Sequence (Q9HD36 whole entry, looked up): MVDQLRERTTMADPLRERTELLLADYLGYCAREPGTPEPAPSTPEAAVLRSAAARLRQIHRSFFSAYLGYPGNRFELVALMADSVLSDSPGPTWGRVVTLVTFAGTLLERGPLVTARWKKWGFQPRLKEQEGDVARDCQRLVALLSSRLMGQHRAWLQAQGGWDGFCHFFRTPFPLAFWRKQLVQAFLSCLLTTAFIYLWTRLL

| SMILES | displacement [%] |
| --- | --- |
| Cc1cccc(-c2noc(-c3ccc(C)c([N+](=O)[O-])c3)n2)c1 | 76.1 |
| Oc1c(C=Nc2cccc3nsnc23)sc2ccccc12 | -12.3 |
| COc1ccc(NC(=O)c2ccc(S(=O)(=O)N3CCOCC3)cc2)c2ccccc12 | -8.9 |
| N#Cc1c(NCc2ccccc2)ncc2c1Nc1ccccc1C2 | 112 |
| COc1ccc(C/C(N)=N/OC(=O)c2cccs2)cc1 | 8.1 |
| CCOC(=O)c1ccc(NC(=O)CN(c2ccc(Oc3ccccc3)cc2)S(C)(=O)=O)cc1 | -2.7 |
| CCOc1ccccc1/C=N/Nc1nnc(-c2ccccc2)c(=O)[nH]1 | -10.7 |
| CCOC(=O)c1c(NC(=O)CC2Nc3ccccc3NC2=O)sc(C)c1C (centres undefined) | -9.5 |
| CCOC(=O)c1c(NC(=O)Cc2ccc(Cl)cc2)sc(C(=O)Nc2ccc(OC)cc2OC)c1C | 18.5 |
| Cc1ccc2c(c1)NC(c1ccccc1)C1=C(CC(C)(C)CC1=O)N2 (centres undefined) | -3.1 |
| CC(=O)NC1=NC(=O)/C(=C\c2ccc(Cl)c(Cl)c2)S1 | -13.5 |
| Cc1cccc(OCC(=O)O/N=C(\N)c2cccc(C)c2)c1 | -9.8 |
| COc1ccc(/C=C2/SC(=S)N(Cc3ccccc3)C2=O)c2ccccc12 | 60.2 |
| O=C(CCCN1C(=O)/C(=C/c2ccccc2)SC1=S)Nc1ccccc1C(=O)O | 2 |
| COc1ccc(/C=C2\C(=O)NC(=O)N(c3cccc(Br)c3)C2=O)c(OC)c1 | 122 |
| Cc1ccc(S(=O)(=O)/N=C(/NC(=S)N2CCOCC2)c2ccccc2)cc1 | -5.4 |
| CCOC(=O)c1c(NC(=O)COc2cc(Cl)ccc2Cl)sc(C)c1C | -8 |
| CC(=O)c1c(C(=O)O)cccc1C(=O)O | 4.4 |
| COc1ccc(/C=C2\N=C(c3ccccc3F)OC2=O)c(OC)c1 | 72.1 |
| CCOc1ccc(N2C(=O)S/C(=C\c3ccco3)C2=O)cc1 | 92.2 |
| COc1cccc(-n2c(O)c(C(c3ccccn3)c3c(O)n(-c4cccc(OC)c4)c(=O)[nH]c3=O)c(=O)[nH]c2=O)c1 | 67.7 |
| CCOC(=O)COc1cc(Br)c(/C=c2\sc3nc4ccccc4n3c2=O)cc1OC | 11.1 |

| SMILES | displacement [%] |
| --- | --- |
| Cc1nc(-c2ccccc2)nc2[nH]c(-c3ccccc3)cc(=O)c12 | 69.8 |
| O=C(O)c1cc(S(=O)(=O)N2CCCCC2)ccc1O | -1.5 |
| O=C(/C=C/c1ccco1)Nc1nc2ccc(Br)cc2s1 | 59.2 |
| Cc1ccc(OCCOc2ccccc2/C=C2/SC(=S)N(C)C2=O)cc1 | 3.3 |
| Cc1cc(/C=N/N2C(=O)c3ccccc3C2=O)c(C)n1-c1ccccc1 | 11.4 |
| CCOC(=O)C1=C(C)N=c2s/c(=C\c3cccc([N+](=O)[O-])c3)c(=O)n2C1c1ccc(C)cc1 (centres undefined) | 16.1 |
| CSc1nc(-c2ccccc2)nc2[nH]ccc(=O)c12 | 110 |
| Cc1cc(C)nc(NS(=O)(=O)c2ccc(N/C=C\C(=O)c3ccc4ccccc4c3)cc2)n1 | 14.7 |
| CN1CCN(Cc2c(O)ccc3c(=O)c(-c4ccccc4)coc23)CC1 | -1.7 |
| CSc1ccc(/C=N\NC(=O)COc2ccc(C)cc2)cc1 | 11.8 |
| COc1ccc(C(=O)N2CCN(Cc3ccccc3C)CC2)cc1OC | -1 |
| CC1=Nc2ccccc2/C1=C\c1sc(=S)n(-c2ccccc2)c1O | 104 |
| Cc1cc(/C=C2\C(=O)NC(=O)N(C)C2=O)c(C)n1-c1ccc(N(C)C)cc1 | 124 |
| CC(C)c1ccc(/C=C2/SC(=O)N(c3ccccc3)C2=O)cc1 | 1.4 |
| CCCCOc1ccc(/C=C2\SC(=S)N(CCC(=O)OC)C2=O)cc1OC | 54.1 |
| COc1cccc2c1NC(c1ccccc1Br)C1CC=CC21 (centres undefined) | -4.2 |
| N/C(=N\OC(=O)c1cccc(F)c1)c1ccccc1 | -7.1 |
| Cc1ccc(C(=O)Nc2cc(-c3cccc(C)c3)[nH]n2)cc1 | 6.2 |
| C=CCOc1ccc(/C=C2\C(=O)C(C(=O)OC)=C(C)N2c2ccc(C)cc2)cc1 | -24.7 |
| CCOC(=O)c1c(NC(=O)CC2Nc3ccccc3NC2=O)sc2c1CCCC2 (centres undefined) | 130 |
| O=C(CSc1ncn[nH]1)c1ccc(Br)cc1 | 8.5 |
| O=C1C(=Cc2ccccc2)C(=O)c2ccccc21 | 17.6 |

| SMILES | displacement [%] |
| --- | --- |
| COc1ccc(Br)cc1/C=C\C(=O)Nc1ccc([N+](=O)[O-])cc1OC | 4.8 |
| Cc1[nH]c2ccccc2c1/C=C(/C#N)C(=O)Nc1cccc(Br)c1 | -17.5 |
| COc1cc(C(=O)N2CCN(Cc3cccc(Oc4ccccc4)c3)CC2)cc(OC)c1OC | 132 |
| Cc1ccc2c(c1)NC(c1ccc(F)cc1)C1=C(CC(C)(C)CC1=O)N2 (centres undefined) | 17.8 |
| O=C(CCN1C(=O)/C(=C/c2cccs2)SC1=S)Nc1ccccn1 | 126 |
| COc1ccc(N(CC(=O)NC(C)c2ccccc2)S(=O)(=O)c2ccccc2)cc1 (centres undefined) | 5.7 |
| O=C(N/N=C/c1cccs1)C(=O)NC1CCCCC1 | 7.6 |
| O=S(=O)(Nc1nc2ccccc2nc1Nc1cccc(O)c1)c1ccc(Cl)cc1 | 7.1 |
| N#C/C(=C\c1ccc(Cl)cc1)c1nn(CCO)c(N)c1C#N | 11.2 |
| C/C(O)=C/c1nc2ccc([N+](=O)[O-])cc2nc1/C=C(/C)O | 17.3 |
| CCOc1ccc(N2C(=O)NC(=O)/C(=C/c3cc(Br)c(OCC)c(OC)c3)C2=O)cc1 | -6.7 |
| COc1ccc(N2C(=O)/C(=C/c3ccc(-c4ccccc4[N+](=O)[O-])o3)SC2=S)cc1 | 11.9 |
| CC1=C(C#N)c2nc(N)c(C#N)c(C)c2/C1=C\c1cc([N+](=O)[O-])ccc1Cl | 0.6 |
| O=C(COc1ccc2cc(-c3nc4ccccc4s3)c(=O)oc2c1)OCc1ccccc1 | 53.3 |
| COC1=C(c2ccccc2)C(=O)c2ccccc2C1=O | -8.5 |
| Cc1ccc(S(=O)(=O)NCCOc2ccccc2Cl)cc1[N+](=O)[O-] | 13 |
| CC(=O)c1ccc(NC(=O)C2CC(=O)N(C3CCCCC3)C2)cc1 (centres undefined) | 11.1 |
| COCCCNC(=O)/C(=C/c1ccc(-c2ccc(Br)cc2)o1)NC(=O)c1ccccc1 | -6.6 |
| O=c1[nH]c2ccc(Nc3nc4ccccc4nc3NS(=O)(=O)c3ccc(Cl)cc3)cc2[nH]1 | 102 |
| CCOC(=O)c1cc(C#N)c(SCc2ccccc2)[nH]c1=O | -2.6 |
| O=C(CSCc1ccccc1)Nc1nnc(/C=C/c2ccccc2)s1 | 39.9 |
| CC(C)(C)c1csc(N/N=C/c2ccccn2)n1 | -6.6 |

| SMILES | displacement [%] |
| --- | --- |
| COc1cc(/C=C2\SC(=S)N(CC(=O)N3CCCc4ccccc43)C2=O)cc(OC)c1OC | 91.5 |
| O=C(CCN1C(=O)/C(=C/c2ccc(Cl)cc2)SC1=S)Nc1nccs1 | 14.9 |
| COCCNCCOc1c(C)cc(Cl)cc1C | 7.2 |
| NC(=O)c1ccccc1NC(=O)c1ccc(I)cc1 | 7.7 |
| CCOc1ccc(/C=C2/C(=O)NC(=O)N(c3ccc(OC)cc3)C2=O)c(OCC)c1 | -4 |
| COc1ccccc1N1C(=O)NC(=O)/C(=C/c2ccc(OC)c3ccccc23)C1=O | 5.3 |
| CC(=O)NC1=NC(=O)/C(=C\C=Cc2ccccc2)S1 | -42.4 |
| O=C(COc1ccc(Cl)cc1Cl)Nc1ccc2c(c1)OCO2 | 3.3 |
| Cn1c2ccccc2c2cc(C3Nc4ccccc4C(=O)N3Cc3ccco3)ccc21 (centres undefined) | 10.3 |
| COc1ccc(-c2cc(-c3ccc(Cl)cc3)c(C#N)c(N)n2)cc1 | 6.4 |
| O=C1C(=O)N(c2nncs2)C(c2cccc(Br)c2)/C1=C(\O)c1ccc(F)cc1 (centres undefined) | 16.6 |
| COc1ccc(CCN=CC2=C(O)CC(c3ccccc3)CC2=O)cc1OC (centres undefined) | 1.2 |
| O=C(/C=C/Nc1ccccc1F)c1ccccc1 | 8.2 |
| Nc1ccc2nn(-c3ccc([N+](=O)[O-])cc3)nc2c1 | -8.4 |
| COc1ccc(-c2ccc(/C=C3\C(=O)NC(=O)N(c4ccc(Cl)cc4)C3=O)o2)c([N+](=O)[O-])c1 | 47 |
| O=C(NNC(=O)c1cccc(Cl)c1)c1cccc(F)c1 | -4.7 |
| CC(=O)Nc1ccc(/C=C(/C#N)C(=O)NCc2ccco2)cc1 | 9.4 |
| CCCOc1ccc(C=C2C(=O)N(C)C(=O)N(C)C2=O)cc1OC | 1.3 |
| COc1ccc(CCN2C(=O)/C(=C\c3ccc(C(C)C)cc3)SC2=S)cc1OC | -0.4 |
| Cc1cc(Cl)ccc1NS(=O)(=O)c1cccc([N+](=O)[O-])c1 | -1.2 |
| O=C1NCC(c2ccccc2)C1C(=O)N/N=C\c1cc([N+](=O)[O-])cc(Br)c1O (centres undefined) | 5.6 |
| COc1ccc(Cl)cc1C(=O)N(Cc1ccccc1)C(C)C | 11.9 |

| SMILES | displacement [%] |
| --- | --- |
| O=C1c2ccccc2C(=O)C1(Nc1ccc(F)cc1)c1ccccc1 | 17.4 |
| O=C1OC(c2cccc(Cl)c2)=N/C1=C\c1ccccc1[N+](=O)[O-] | 7 |
| N#C/C(=C\N1CCOCC1)c1ccccc1 | -0.9 |
| O=C(N=Nc1c(O)[nH]c2ccc(Br)cc12)c1ccc([N+](=O)[O-])cc1 | 6.8 |
| Cn1c(=O)c(N)c2c3c(cccc31)C(=O)c1ccccc1-2 | 154 |
| CC(=O)N1c2ccccc2NC2=C(C(=O)CC(c3ccccc3)C2)C1c1ccccc1Cl (centres undefined) | -12 |
| COc1ccc(/C=C2\C=C(c3ccc(Cl)cc3)OC2=O)cc1C | 0.9 |
| CCOc1ccccc1NC(=S)NCc1ccccc1 | 3.9 |
| COc1ccc(N2C(=O)NC(=O)/C(=C/c3cccc(OCc4ccccc4F)c3)C2=O)cc1 | 0.1 |
| O=C(/C=C/c1ccc([N+](=O)[O-])cc1)C1C(=O)c2ccccc2C1=O | -6.3 |
| NC(=O)c1cc(NC(=O)c2cc3ccccc3cc2O)cc(C(N)=O)c1 | -4.2 |
| O=C(CCN1C(=O)c2ccccc2C1=O)NCC1CCCO1 (centres undefined) | 9.6 |
| Cc1ccccc1NC(=O)c1cc2ccccc2c(/C=N/n2cnnc2)c1O | 109 |
| COc1ccc(C2=C/C(=C/c3ccc(OC)cc3OC)C(=O)O2)cc1 | 144 |
| O=C(O)CCC(=O)N1N=C(c2cccs2)CC1c1ccccc1Cl (centres undefined) | -8.4 |
| CCOc1ccc(-c2nc(Cc3ccccc3OC)no2)cc1 | -6.4 |
| COC(=O)C1=C(C)N(c2ccc(C)cc2)/C(=C\c2ccc(OCC(=O)Nc3ccccc3Cl)cc2)C1=O | 7.6 |
| COc1ccccc1NC(=O)C1=C(C)NC(=S)NC1c1ccccc1OC (centres undefined) | 6 |
| O=C1C(Nc2ccccc2)=CC(c2cccc(F)c2)N1c1ccccc1 (centres undefined) | 14.1 |
| Cc1c(NC(=S)NC(=O)c2ccco2)cccc1-c1nc2ncccc2o1 | 9.2 |
| COC(=O)C1=C(C)N(c2ccc(C)cc2)C(=O)/C1=C\c1ccc2c(c1)OCO2 | 107 |
